Data on four compounds can be found in PubChem BioAssay (EPA / NIEHS).

Test [1] is described as follows: ATG_CMV_CIS: Attagene CIS-FACTORIAL HepG2 Assay for human CMV (Internal Marker) (AID 2282928).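 Also: endpoint acts as a background internal control marker rather than a target.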 Particulars: HepG2 CMV promoter reporter, transcription factor profiling; actives raise or lower the signal. An outline of the steps: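 Endogenous transcription factor activity read in HepG2 via transfected cis-promoter reporter units. After 24 h dosing, reporter mRNA measured by RT-PCR/capillary electrophoresis; gain or loss of signal fit relative to DMSO.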

Test [2] is described as follows: ATG_DR4_LXR_CIS: Attagene CIS-FACTORIAL HepG2 Assay for human Liver X Receptor (LXR), DR4 submotif (AID 2282929). Particulars: HepG2 Attagene DR4 cis-reporter, mRNA transcription; actives raise or lower the signal. Put shortly: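 Total RNA from 24 h-treated, MRTU-transfected HepG2 cells underwent reverse transcription, PCR, fluorescent primer extension and restriction digestion before capillary electrophoresis. Both increases and decreases in reporter signal were fitted against DMSO.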

Test [3] is described as follows: ATG_AP_2_CIS: Attagene CIS-FACTORIAL HepG2 Assay for human Activator Protein 2 (AP-2) (AID 2282932). Particulars: HepG2 AP-2 cis-reporter, Attagene transcription factor profiling; actives raise or lower the signal. An outline of the steps: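 HepG2 cells transiently transfected with cis-element reporter units and exposed for 24 h. Reporter mRNA measured by RT-PCR, FAM labelling, HpaI digestion and capillary electrophoresis. Changes in either direction fitted relative to DMSO.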

The target in test [4] is Transcription factor E2F1 (Homo sapiens) (UniProt Q01094). The test can be described thus: ATG_E2F_CIS: Attagene CIS-FACTORIAL HepG2 Assay for human E2F Transcription Factor 1 (AID 2282935). Particulars: HepG2 Attagene cis-reporter, E2F reporter RNA transcripts; actives raise or lower the signal. An outline of the steps: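 Endogenous E2F1 activity read through cis-promoter reporter units transfected into HepG2. After 24 h compound treatment, reporter mRNA measured by RT-PCR, HpaI digestion and capillary electrophoresis. Bidirectional fit versus DMSO.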
Sequence of Transcription factor E2F1 (Homo sapiens) (Q01094 whole entry, looked up): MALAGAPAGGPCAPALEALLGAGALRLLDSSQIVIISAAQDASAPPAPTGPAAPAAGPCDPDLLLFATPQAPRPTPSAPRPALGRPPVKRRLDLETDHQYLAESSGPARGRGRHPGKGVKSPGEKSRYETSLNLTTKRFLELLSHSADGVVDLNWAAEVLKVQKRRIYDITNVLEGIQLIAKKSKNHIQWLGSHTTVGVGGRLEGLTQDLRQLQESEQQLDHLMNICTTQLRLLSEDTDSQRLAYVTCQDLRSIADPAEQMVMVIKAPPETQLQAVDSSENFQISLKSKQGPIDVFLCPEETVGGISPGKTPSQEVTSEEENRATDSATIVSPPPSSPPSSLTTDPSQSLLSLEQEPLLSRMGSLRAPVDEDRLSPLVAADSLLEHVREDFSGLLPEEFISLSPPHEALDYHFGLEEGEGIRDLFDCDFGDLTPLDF

A short description of test [5]: ATG_M_61_CIS: Attagene CIS-FACTORIAL HepG2 Assay for M61 Transcription Factor (Internal Marker) (AID 2282937). Particulars: HepG2 Attagene CIS-FACTORIAL M61 internal marker reporter; actives raise or lower the signal. An outline of the steps: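 Transfect HepG2 with MRTUs; dose 24 h; isolate RNA; reverse-transcribe with DNase I treatment; PCR-amplify, FAM-label and cut with HpaI for 2 h at 37 C; resolve by CE. Bidirectional fitting against DMSO.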

The nature of test [6]: ATG_EGR_CIS: Attagene CIS-FACTORIAL HepG2 Assay for human Early Growth Response 1 (EGR1) (AID 2282938). Particulars: HepG2 Attagene CIS-FACTORIAL EGR reporter mRNA; actives raise or lower the signal. Put shortly:
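After a 24 h treatment of transiently transfected HepG2 cells, total RNA was reverse-transcribed and reporter sequences PCR-amplified, labelled and run on capillary electrophoresis. Reporters sit under cis-regulatory promoters sensing endogenous factors.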

Test [7] is described as follows: ATG_Ets_CIS: Attagene CIS-FACTORIAL HepG2 Assay for human Erythroblast Transformation Specific (ETS) (AID 2282941). Particulars: HepG2 ETS cis-reporter transcription, actives raise or lower the signal. Put shortly:
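Steps: transfect HepG2 with multiple reporter units; treat compound 24 h; isolate RNA, DNase-treat, reverse-transcribe; PCR-amplify, label with 6-FAM, digest with HpaI; separate by capillary electrophoresis. Activity fitted both directions versus DMSO.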

Test [8] has as its target Hepatocyte nuclear factor 3-beta (Homo sapiens) (UniProt Q9Y261). The test is described as follows: ATG_FoxA2_CIS: Attagene CIS-FACTORIAL HepG2 Assay for human Forkhead box A2 (FOXA2) (AID 2282942). Particulars: HepG2 cis-reporter transcription factor activity, 24 h; actives raise or lower the signal. Put shortly:
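24 h dosing of HepG2 bearing cis-reporter constructs; mRNA readout by RT-PCR/CE fluorescence; bidirectional fit, DMSO baseline.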

A short description of test [9]: ATG_FoxO_CIS: Attagene CIS-FACTORIAL HepG2 Assay for human Forkhead box O (FoxO) (AID 2282943). Particulars: HepG2 Attagene cis-reporter, FoxO element, mRNA; actives raise or lower the signal. Put shortly: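 Read-out: fluorescence of 6-FAM-labelled reporter cDNA fragments resolved by capillary electrophoresis. Transiently transfected HepG2 cells were dosed for 24 h; activity fitted in both directions relative to DMSO controls.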

Test [10] can be described thus: ATG_GATA_CIS: Attagene CIS-FACTORIAL HepG2 Assay for human GATA Binding Protein (AID 2282944). Particulars: HepG2 GATA cis-element reporter, Attagene multiplex mRNA; actives raise or lower the signal. Put shortly: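 DMSO serves as negative control and baseline for bidirectional fitting of reporter mRNA changes. HepG2 cells bearing transiently transfected cis-promoter reporters were exposed 24 h; transcripts detected via RT-PCR and capillary electrophoresis.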

The nature of test [11]: ATG_ISRE_CIS: Attagene CIS-FACTORIAL HepG2 Assay for human Interferon Regulatory Factor 1 (IRF1) binding to an Interferon-Stimulated Response Element (ISRE) (AID 2282948). Particulars: HepG2 ISRE cis-reporter (Attagene), mRNA transcription readout; actives raise or lower the signal. Put shortly: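 Transfected HepG2 (multiple reporter transcription units, cis elements) dosed 24 h. RNA → oligo(dT) RT → PCR → 6-FAM primer extension → HpaI → CE. DMSO = negative control/baseline.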

A short description of test [12]: ATG_M_32_CIS: Attagene CIS-FACTORIAL HepG2 Assay for M32 Transcription Factor (Internal Marker) (AID 2282949).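 Also: background control marker of the multiplexed CIS panel rather than a real target.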 Particulars: HepG2 Attagene cis-factorial M32 reporter, mRNA; actives raise or lower the signal. Put shortly: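 Fluorescent capillary electrophoresis peaks of HpaI-digested, FAM-labelled RT-PCR reporter products give the signal. Source: transiently transfected human liver HepG2 cells, 24 h after chemical dosing; bidirectional fitting against DMSO.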

Test [13] is described as follows: ATG_MRE_CIS: Attagene CIS-FACTORIAL HepG2 Assay for human Metal Responsive Element (MRE) (AID 2282954). Particulars: HepG2 MRE cis-reporter transcription, Attagene multiplex; actives raise or lower the signal. Put shortly: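 HepG2 cells transiently transfected with cis-element-driven reporter units; mRNA measured 24 h after dosing. Reporter transcripts quantified by RT-PCR, FAM labelling, HpaI digestion and capillary electrophoresis; bidirectional fit versus DMSO.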

In test [14] the target is Paired box protein Pax-6 (Homo sapiens) (UniProt P26367). The test can be described thus: ATG_Pax6_CIS: Attagene CIS-FACTORIAL HepG2 Assay for human Paired Box 6 (PAX6) (AID 2282956). Particulars: HepG2 CIS-FACTORIAL PAX6 reporter transcription, RNA readout; actives raise or lower the signal. Put shortly:
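Transient MRTU transfection of HepG2 → compound exposure 24 h → TriZol RNA, oligo(dT) RT → PCR, 6-FAM primer extension, HpaI cut → capillary electrophoresis; activity fitted both directions against DMSO.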

A short description of test [15]: ATG_PXRE_CIS: Attagene CIS-FACTORIAL HepG2 Assay for human Pregnane X Receptor Element (PXRE) (AID 2282957). Particulars: HepG2 Attagene CIS-FACTORIAL PXRE reporter, mRNA; actives raise or lower the signal. An outline of the steps: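 Transiently transfected HepG2 cells were dosed and incubated for 24 h. RNA was then isolated, DNase-treated, reverse-transcribed and reporter sequences amplified. Labeled, HpaI-digested fragments were quantified by capillary electrophoresis against DMSO.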

A short description of test [16]: ATG_Sox_CIS: Attagene CIS-FACTORIAL HepG2 Assay for human SRY-box transcription factor (SOX) (AID 2282960). Particulars: HepG2 Attagene cis-factorial SOX reporter, mRNA; actives raise or lower the signal. Put shortly: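 HepG2, cis reporter units, 24 h exposure. Reporter mRNA: RT-PCR → FAM labelling → HpaI → CE fluorescence. Bidirectional fit vs DMSO.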
The nature of test [17]: ATG_SREBP_CIS: Attagene CIS-FACTORIAL HepG2 Assay for human Sterol Regulatory Element Binding (SREBP) (AID 2282962). Particulars: HepG2 Attagene cis-factorial SREBP reporter, mRNA; actives raise or lower the signal. Put shortly: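 Transfected HepG2 (cis-regulated reporter library, endogenous TFs) → compound 24 h → total RNA → oligo(dT) RT → reporter-specific PCR → FAM primer extension, HpaI cut → CE fluorescence. Fit bidirectional vs DMSO.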

A short description of test [18]: ATG_TCF_b_cat_CIS: Attagene CIS-FACTORIAL HepG2 Assay for human T-Cell-Factor with beta-catenin (TCF/b-cat) (AID 2282965). Particulars: HepG2 TCF/beta-catenin cis-reporter transcription, actives raise or lower the signal. An outline of the steps:
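HepG2, transient MRTU transfection, cis-element-driven reporters (endogenous TFs). 24 h compound exposure. Readout: reporter mRNA by RT-PCR + 6-FAM primer extension, HpaI digest, capillary electrophoresis. Gain/loss fit vs DMSO baseline.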

Test [19] can be described thus: ATG_TAL_CIS: Attagene CIS-FACTORIAL HepG2 Assay for human TAL Basal Promoter (AID 2282966).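 Also: background control endpoint measuring basal TAL promoter reporter mRNA not a specific factor.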 Particulars: HepG2 Attagene cis-factorial TAL promoter reporter; actives raise or lower the signal. Put shortly: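 Readout: reporter mRNA, fluorescence by CE. System: HepG2, transient multi-reporter transfection, endogenous TF activity. Exposure: 24 h. Analysis: bidirectional, DMSO-normalized; background control.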

Test [20] is described as follows: ATG_TGFb_CIS: Attagene CIS-FACTORIAL HepG2 Assay for human Transforming Growth Factor (TGF) (AID 2282967). Particulars: HepG2 Attagene CIS TGFb reporter, mRNA transcription; actives raise or lower the signal. An outline of the steps:
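Transcript-level reporter readout: HepG2 transfectants, 24 h exposure, RNA to cDNA, reporter-specific PCR, fluorescent primer extension, capillary sizing against ROX standards. Gain- or loss-of-signal relative to DMSO.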

Each structure is given as a SMILES string. The source made the active and inactive calls. The calls were made as follows: active = hit-call score of the fitted dose curve at least 0.9, where 1 is the maximum; inactive = score below 0.9.

Sequence of Hepatocyte nuclear factor 3-beta (Homo sapiens) (Q9Y261 whole entry, looked up): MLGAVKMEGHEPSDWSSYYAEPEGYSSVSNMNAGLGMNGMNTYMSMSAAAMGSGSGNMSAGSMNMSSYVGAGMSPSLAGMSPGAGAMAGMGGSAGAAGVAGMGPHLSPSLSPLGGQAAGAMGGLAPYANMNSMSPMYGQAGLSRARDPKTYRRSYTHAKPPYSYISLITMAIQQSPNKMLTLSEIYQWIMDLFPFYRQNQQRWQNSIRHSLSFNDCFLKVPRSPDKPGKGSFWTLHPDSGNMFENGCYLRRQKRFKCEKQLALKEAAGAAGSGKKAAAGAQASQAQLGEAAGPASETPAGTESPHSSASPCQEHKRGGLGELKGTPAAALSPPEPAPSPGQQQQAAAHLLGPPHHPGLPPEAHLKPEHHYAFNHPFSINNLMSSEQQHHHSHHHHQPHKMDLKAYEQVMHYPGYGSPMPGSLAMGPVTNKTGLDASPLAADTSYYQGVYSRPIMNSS
Sequence of Paired box protein Pax-6 (Homo sapiens) (P26367 whole entry, looked up): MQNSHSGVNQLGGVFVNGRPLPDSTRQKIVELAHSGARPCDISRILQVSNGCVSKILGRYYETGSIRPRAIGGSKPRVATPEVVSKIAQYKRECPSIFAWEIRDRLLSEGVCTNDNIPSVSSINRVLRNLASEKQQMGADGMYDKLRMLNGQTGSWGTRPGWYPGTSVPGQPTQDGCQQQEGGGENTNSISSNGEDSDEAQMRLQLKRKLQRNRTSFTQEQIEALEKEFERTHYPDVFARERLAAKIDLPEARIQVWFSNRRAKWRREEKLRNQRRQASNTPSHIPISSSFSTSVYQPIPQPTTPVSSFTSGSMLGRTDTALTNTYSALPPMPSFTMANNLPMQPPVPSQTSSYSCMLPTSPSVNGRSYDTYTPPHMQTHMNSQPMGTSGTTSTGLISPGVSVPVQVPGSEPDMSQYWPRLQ

In the case of `O=c1c2ccccc2c(=O)c2c1cc(Cl)c1[nH]c3c([nH]c12)c(Cl)cc1c(=O)c2ccccc2c(=O)c13`, the call in test [1], in [2], in test [3], in test [4], in test [5] and in test [6] was inactive. Moreover, the result in test [7], in test [8], in test [9], in test [10], in test [11] and in test [12] was inactive. In addition, the outcome in [13], in test [14], in test [16], in [17], in test [18] and in test [19] was inactive. For the same compound, the call in test [20] was inactive. Further, the AC50 in test [15] is 11.2 µM (active).

Take `Nc1ccc(-c2ccc(N)c(N)c2)cc1N`: the result in test [1], in test [2], in test [3], in test [4], in test [5] and in [6] was inactive. Moreover, the outcome in [7], in test [8], in test [9], in [10], in test [11] and in [12] was inactive. The result in test [13], in test [14], in test [15], in [16], in [17] and in test [18] was inactive. Further, the call in test [19] and in test [20] was inactive.

As to `Cc1ccc(C)c2ccccc12`, the compound was classed as inactive in [1], in test [2], in test [3], in test [4], in [5] and in test [6]. The result in test [7], in test [8], in [9], in test [10], in [11] and in test [12] was inactive. Moreover, the compound was classed as inactive in [13], in test [14], in test [16], in test [17], in test [18] and in [19]. The outcome in test [20] was inactive. The AC50 in test [15] was 33.4 µM (active).

As to `O=[N+]([O-])c1cc(C(F)(F)F)c(Cl)c([N+](=O)[O-])c1Cl`, the AC50 in test [1] was 5.9 µM (active); in [2], 5.08 µM (active); in test [6] it was 4.82 µM (active); in test [11], 5.65 µM (active); in test [13] it was 5.11 µM (active); in test [14] it was 2.77 µM (active). The concentration at half-maximal activity (AC50) is 5.81 µM (active) in [16] and 5.54 µM (active) in test [18]. Besides, the outcome in test [3], in test [4], in test [5], in test [7], in test [8] and in [9] was inactive. The result in test [10], in test [12], in test [15], in test [17], in test [19] and in [20] was inactive.

Broadly, the AC50 is the concentration giving half of the maximal activity seen.
